Measured values as given in PubChem BioAssay (NCI).
This is part of a sample that, as a whole, favours compounds with a hit. Of some 83,000 tested, about 20% had one in any assay.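 For each line, cells grew in 96-well plates with the test compound present at a single concentration for 48 hours.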 Values without a mark were called inactive. Active and inactive are the calls of the source.

The compounds below were run on COLO 205 colon (assay: NCI-60 one-dose screen, 48 h (100 = growth as untreated, 0 = no growth, -100 = all killed)). Conditions: 10 µM unless noted.
Experimental: Cells are grown in 96 well plates and exposed to the test compound for 48 hours. Compounds are tested at a single concentration, which is 10^-5 M for most compounds. The reported endpoint is percent growth (GI% or GIPRCNT), where numbers from 0 - 100% represent growth inhibition, and numbers from -100% - 0 represent cell death. For example, a value of 40 represents 60% growth inhibition. A value of 0 means no net growth occurred over the course of the experiment. A value of -40 indicates 40% of cells at the beginning of the experiment died by the end of the experiment. A value of -100 means all cells are dead at the end of the experiment.
NCI-60 Human Tumor Cell Lines Screen was performed using the standard one-dose NCI protocol, which is described in more detail at https://dtp.cancer.gov/discovery_development/nci-60/default.htm.
Compounds with GIPRCNT values below 10 were considered active. Activity score was based on GIPRCNT using the following formula: […]
Score is 0 for GIPRCNT values of 100 or above, 50 for GIPRCNT values of 0, and 100 for GIPRCNT values of -100.
In the case of `CCCCCCCCCCC(C(O)c1ccccc1)N1CCCCC1` (stereo not given), the growth is reported as -76.3% (active).
For `CC(=O)O[C@H]1[C@H](CC#CC#CC[C@@H]2C[C@]3(C)[C@H]4CC=C5[C@H]6[C@@H](C)[C@H](C)CC[C@]6(C(=O)NCCCCCCCCN)CC[C@@]5(C)[C@]4(C)CC[C@H]3C(C)(C)[C@H]2OC(C)=O)C[C@]2(C)[C@H]3CC=C4[C@H]5[C@@H](C)[C@H](C)CC[C@]5(C(=O)NCCCCCCCCN)CC[C@@]4(C)[C@]3(C)CC[C@H]2C1(C)C`, the growth was 114%.
`O=C(N=Nc1c(Cl)c(O)c2ccccc2c1O)C(=O)Nc1cccc(C(F)(F)F)c1` showed a growth of 47.3%.
`Cc1cc(C)c2c(n1)sc1c(Nc3ccc(Cl)cc3Cl)ncnc12` showed a growth of 23.3%.
In the case of `N#Cc1c(NN)n(C2OC(CO)C(O)C2O)c2ncnc(N)c12` (stereo not given), the growth is reported as -32.7% (active).
`COc1cc2nccc(Oc3ccc(NC(=O)C4(C(=O)Nc5ccc(F)cc5)CC4)cc3)c2cc1OC(=O)c1ccc(N)cc1` was tested, and the growth was -36.5% (active).
`NC(N)=N/N=C/c1ccccc1` was tested, and the growth was 99.9%.
Work on `O=[N+]([O-])c1cc(F)c2cccnc2c1O` yielded a growth of 104%.
With `O=NN(CC(=O)NNc1ccccc1)CC(=O)NNc1ccccc1` the growth was 68.6%.
Work on `Nc1ncnc2c1N=C(c1ccc(F)cc1)CC(c1sc(Cl)nc1Cl)N2` (stereo not given) yielded a growth of 104%.
In the case of `CN1CCN(Cc2ccc(NC(=O)c3cncc(C#Cc4ncc5ccccn45)c3)cc2C(F)(F)F)CC1`, the growth is reported as -26.5% (active).
`CC1=C(C(=O)Nc2ccc(F)cc2)C(c2ccc(C)cc2)C2=C(CC(C)(C)CC2=O)N1` (stereo not given) was tested, and the growth was 105%.
Compound `O=C(CI)NCCNc1cccc2c(S(=O)(=O)O)cccc12` has a growth of 105%.
In the case of `COc1cc(NCCCCC(C)N)c2nccc(C)c2c1` (stereo not given), the growth is reported as 37%.
For `CC1CN(CCCOC(=O)Nc2ccc(Cl)cc2)CCN1C(C)(C)C` (stereo not given), the growth was 102%.
Work on `CCOC(=O)c1sc2nc(-c3cc4ccccc4o3)cc(-c3ccc(Cl)cc3)c2c1N` yielded a growth of 115%.
For `COc1ccc(-c2nnc(SCC(=O)Nc3ccc(C(=O)/C=C/c4ccc(Cl)cc4)cc3)n2-c2ccccc2)cc1`, the growth was 107%.
In the case of `N=C(N)c1ccc(-c2ccc(-c3cc(Cl)cc(Cl)c3)o2)nc1`, the growth is reported as -76.6% (active).
`N=c1n(Cc2ccccc2)c(N)cc(=O)n1Cc1ccccc1` gave a growth of 66.8%.
Compound `CC(C)CC(NC(=O)OCC1c2ccccc2-c2ccccc21)C(=O)O` (stereo not given) has a growth of 111%.
`CC(=O)O[C@H]1[C@H](CC#CC#CC[C@@H]2C[C@]3(C)[C@H]4CC=C5[C@H]6[C@@H](C)[C@H](C)CC[C@]6(C(=O)NCCN(CCN)CCN)CC[C@@]5(C)[C@]4(C)CC[C@H]3C(C)(C)[C@H]2OC(C)=O)C[C@]2(C)[C@H]3CC=C4[C@H]5[C@@H](C)[C@H](C)CC[C@]5(C(=O)NCCN(CCN)CCN)CC[C@@]4(C)[C@]3(C)CC[C@H]2C1(C)C` was tested, and the growth was 78%.
With `C/C(=N\OC(=O)Nc1ccccc1)c1ccccc1` the growth was 114%.
In the case of `COc1cc(OC)cc(-c2n/c(=C\c3c(O)[nH]c4ccc(Cl)cc34)cc3c2=Nc2ccccc2-3)c1`, the growth is reported as 90.5%.
For `CC(C)c1[nH]ncc1-c1nc2ccc3[nH]ncc3c2c2c1CCCC2`, the growth was 7.79% (active).
`COc1ccc(-n2nc(C(=O)NCC(=O)Nc3nc4cc(OC)ccc4s3)c3ccccc3c2=O)cc1` was tested, and the growth was 32.7%.
`COc1c(-c2cc(-c3ccc(C)o3)[nH]c(=O)n2)c(O)cc2occc12` gave a growth of 104%.
With `c1ccc2c(Cc3csc4ccccc34)csc2c1` the growth was 83.3%.
`COc1cc2c(cc1OCCCOc1cc3c(cc1OC)C(=O)N1CCC[C@H]1C=N3)C=CC(C)(C)O2` showed a growth of 103%.
With `COc1ccc(-c2nc(-c3cc(OC)cc(OC)c3)[nH]c2-c2ccc(OC)cc2)cc1` the growth was 34.2%.
`CCc1ccc2c(c1)N(CCO)C1=C(C(=O)OC1)C2c1cccc(Cl)c1` (stereo not given) was tested, and the growth was 2.49% (active).
`COc1c(B(O)O)cccc1-c1nc2c(F)cc3n[nH]c(C)c3c2c2c1CCCC2` gave a growth of 15.6%.
For `O=Cc1ccc2nc(C(Cl)(Cl)Cl)ccc2c1`, the growth was 115%.
`COc1cccc(NC(=O)c2c(-c3ccccc3)c(-c3ccccc3)n[nH]c2=O)c1` showed a growth of 110%.
`CC(C)(C)CC(C)(C)NCc1cc(C(C)(C)C)cc(CNC(C)(C)CC(C)(C)C)c1O` was tested, and the growth was 0.858% (active).
Work on `O=c1[nH]c2cc(Cl)c(Cl)cc2o1` yielded a growth of 123%.
In the case of `CN1CCN(Cc2ccc(NC(=O)c3cncc(C#Cc4ncc5cnccn45)c3)cc2C(F)(F)F)CC1`, the growth is reported as 17%.
Compound `N#Cc1nc(-c2ccc(Cl)cc2)cc(-c2ccc(Nc3nc(N4CCCCC4)nc(N4CCCCC4)n3)cc2)c1N` has a growth of 113%.
For `Cc1cc(C)cc(CCCCCCCCCCCCCCCCCC(=O)O)c1`, the growth was 113%.
In the case of `CNCc1ccccc1CN(CC(=O)Nc1ccc2c(c1)CC1(C2)C(=O)Nc2ncccc21)C(=O)C(C)(C)C` (stereo not given), the growth is reported as 102%.
`N[C@@H](CO)C(=O)O` showed a growth of 106%.
